Experimental data reported in PubChem BioAssay AID1224921 (Broad Institute, 2016).
Hit rate of the full screen: of about 1,400 compounds, about 350 (25%) were called active. Roughly 2% stayed inconclusive and do not appear here. How the calls were made is not given here. Not all results are given here. Entries with a potency or affinity are not part of this list.

Test: inhibitors of Clostridioides difficile proliferation – 4-point retest, confirmation (AID 1224921);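 further: plate controls were DMSO wells for no effect and levofloxacin 16 µg/mL wells for full effect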
Conditions: Clostridioides difficile clinical isolate growth, OD600, 24 h, hits give low values; at 30 µM unless noted

Max activity, inactive:
C[C@@H]1CN([C@@H](C)CO)S(=O)(=O)c2ccc(C#CCN(C)C)cc2O[C@H]1CN(C)C(=O)c1ccccc1F 7.9%, N#C[C@@H]1[C@@H](c2ccc(/C=C/c3ccccc3)cc2)[C@@H](CO)N1C(=O)C1CCC1 38.2% [at 35 µM], COc1ccc(C(=O)Nc2ccc3c(c2)OC[C@H](C)N(C(C)=O)C[C@@H](C)[C@H](OC)CN(C)C3=O)cc1 -10.5%, C[C@H](CO)N1C[C@H](C)[C@@H](CN(C)S(C)(=O)=O)OCCCC[C@H](C)Oc2ccc(NC(=O)Nc3cccc4ccccc34)cc2C1=O 7.82%, COc1ccc(-c2ccc([C@H]3[C@@H](C#N)N(C(=O)C4CCCC4)[C@@H]3CO)cc2)cc1 25.1% [at 35 µM], CCCC(=O)Nc1ccc2c(c1)C(=O)N(C)C[C@@H](OC)[C@H](C)CN(CC1CCOCC1)[C@@H](C)CO2 -8.25%, C[C@@H]1CN([C@H](C)CO)S(=O)(=O)c2ccc(C#CC3CC3)cc2O[C@H]1CN(C)Cc1ccncc1 29.7% [at 8 µM], O=C(C[C@@H]1CC[C@H](NC(=O)CCN2CCCCC2)[C@@H](CO)O1)Nc1nccs1 -9.66% [at 1.95 µM], C[C@@H]1CCCCO[C@H](CN(C)Cc2ccc(C(F)(F)F)cc2)[C@H](C)CN([C@@H](C)CO)C(=O)c2cc(NS(C)(=O)=O)ccc2O1 30.2%, O=C(C[C@H]1C=C[C@H](NC(=O)c2ccccn2)[C@@H](CO)O1)NCc1cc(F)cc(F)c1 -9.02% [at 8 µM], O=C(C[C@H]1C[C@H]2c3cc(NC(=O)Nc4ccc(C(F)(F)F)cc4)ccc3O[C@H]2[C@@H](CO)O1)NCc1ccc2c(c1)OCO2 -6.78% [at 1.95 µM], CO[C@@H]1CN(C)C(=O)c2cc(NS(=O)(=O)c3cn(C)cn3)ccc2OC[C@@H](C)N(Cc2cccc(C(F)(F)F)c2)C[C@H]1C 28.5%, Cc1noc(C)c1NC(=O)N[C@@H]1CC[C@H](CC(=O)Nc2ccc(-c3ccccc3)cc2)O[C@H]1CO 26.4%, O=C(Nc1ccc(F)cc1)Nc1ccc2c(c1)[C@H]1C[C@@H](CC(=O)N3CCCCC3)O[C@H](CO)[C@H]1O2 -19.5% [at 2.1 µM], CCCN1C[C@@H](C)[C@@H](OC)CN(C)C(=O)c2cc(NC(=O)c3cccc(OC)c3)ccc2OC[C@H]1C -8.56% [at 0.5 µM], CC(C)CC#Cc1ccc2c(c1)O[C@H](CN(C)CC1CC1)[C@H](C)CN([C@H](C)CO)S2(=O)=O 6.75%, COCC(=O)Nc1ccc2c(c1)OC[C@H](C)N(Cc1cncnc1)C[C@@H](C)[C@H](OC)CN(C)C2=O -11.5%, COc1ccc(CNC(=O)N(C)C[C@H]2OCc3ccccc3-c3c(n(C)c4ccccc34)C(=O)N([C@@H](C)CO)C[C@@H]2C)cc1 30.4%, C[C@H](CO)N1C[C@H](C)[C@H](CN(C)C(=O)Nc2ccc(C(F)(F)F)cc2)Oc2ncc(C3=CCCC3)cc2C1=O 32.4%, C[C@H]1CN([C@@H](C)CO)C(=O)CCCn2nncc2CO[C@H]1CN(C)S(=O)(=O)c1ccc(Oc2ccccc2)cc1 10.4%, C[C@@H]1CN([C@H](C)CO)C(=O)c2cc(NC(=O)Cc3ccccc3)ccc2O[C@@H]1CN(C)C(=O)Nc1ccccc1 -4.25%, C[C@@H]1CN([C@@H](C)CO)C(=O)c2cc(NC(=O)Cc3ccccc3)ccc2O[C@@H]1CN(C)C(=O)Nc1ccccc1 -11.4% [at 0.5 µM], C[C@H](CO)N1C[C@H](C)[C@H](CN(C)C(=O)Nc2ccccc2)Oc2ccc(NC(=O)Cc3ccccc3)cc2C1=O -7.38%, C[C@H]1CN([C@@H](C)CO)C(=O)c2cc(NC(=O)Cc3ccccc3)ccc2O[C@H]1CN(C)C(=O)Nc1ccccc1 -15.5%, CNC[C@@H]1Oc2cc(-c3cccnc3)ccc2S(=O)(=O)N([C@@H](C)CO)C[C@H]1C -5.58% [at 1.95 µM], COc1ccc(-c2cnc3c(c2)C(=O)N([C@H](C)CO)C[C@H](C)[C@H](CN(C)C(=O)Nc2ccc(F)cc2)O3)cc1 13.9%, Cc1ccc(-c2ccc3c(c2)O[C@H](CN(C)Cc2ccncc2)[C@H](C)CN([C@@H](C)CO)S3(=O)=O)cc1 37.3%, CCS(=O)(=O)Nc1ccc2c(c1)C(=O)N(C)C[C@@H](OC)[C@@H](C)CN(CC1CCCC1)[C@H](C)CO2 10.5%, C[C@H](CO)N1C[C@H](C)[C@@H](CN(C)Cc2ccncc2)Oc2cc(C3=CCCCC3)ccc2S1(=O)=O 25.5% [at 28.5 µM], O=C(C[C@@H]1C[C@@H]2c3cc(NC(=O)CC4CC4)ccc3O[C@@H]2[C@@H](CO)O1)NCc1cc(F)ccc1F 18.5%, CO[C@@H]1CN(C)C(=O)c2cc(NC(=O)C3CCC3)ccc2OC[C@@H](C)N(Cc2ccncc2)C[C@@H]1C -8.85% [at 8 µM], C[C@H]1CN([C@@H](C)CO)S(=O)(=O)c2ccc(-c3ccccc3F)cc2O[C@@H]1CN(C)Cc1cccnc1 16.6%, CO[C@@H]1CN(C)C(=O)c2ccc(NC(=O)c3ccc(Oc4ccccc4)cc3)cc2OC[C@@H](C)N(C(C)=O)C[C@H]1C -13.9% [at 2.1 µM], O=C(C[C@@H]1C=C[C@@H](NC(=O)c2cccc(F)c2)[C@H](CO)O1)Nc1nccs1 13.9%, COc1ccc(S(=O)(=O)Nc2ccc3c(c2)C(=O)N([C@@H](C)CO)C[C@@H](C)[C@@H](CN(C)C(=O)CCC(F)(F)F)OCCCC[C@H](C)O3)cc1 -14.1% [at 8 µM], CO[C@H]1CN(C)C(=O)c2cc(NS(=O)(=O)c3cccc(F)c3)ccc2OC[C@@H](C)N(Cc2cc(F)ccc2F)C[C@H]1C -7.98% [at 1.95 µM], C[C@H](CO)N1C[C@H](C)[C@@H](CN(C)Cc2cccnc2)Oc2cc(C#CC3CCCC3)ccc2S1(=O)=O 41.2%, CO[C@@H]1CN(C)C(=O)c2cc(NS(=O)(=O)c3ccc(Cl)cc3)ccc2OC[C@H](C)N(C(=O)NC(C)C)C[C@H]1C -5.33% [at 8 µM], CCCN1C[C@H](C)[C@@H](OC)CN(C)C(=O)c2cc(NC(=O)c3cccc(OC)c3)ccc2OC[C@@H]1C 12.1%, CO[C@H]1CN(C)C(=O)c2ccc(NC(C)=O)cc2OC[C@H](C)N(Cc2cccc(F)c2)C[C@H]1C -6.29% [at 1.95 µM], CCC(=O)Nc1ccc2c(c1)C(=O)N(C)C[C@H](OC)[C@@H](C)CN(C(=O)CN1CCOCC1)[C@@H](C)CO2 -6.29% [at 0.5 µM], CCCC#Cc1ccc([C@@H]2[C@@H](CO)N(S(=O)(=O)c3cccc(F)c3)[C@H]2C#N)cc1 12.2% [at 1.95 µM], CCC(=O)Nc1ccc2c(c1)OC[C@@H](C)N(C(=O)CC)C[C@@H](C)[C@@H](OC)CN(C)C2=O 3.79% [at 0.5 µM], C[C@H](CO)N1C[C@H](C)[C@H](CN(C)Cc2cccnc2)Oc2cc(C#CC3CCCC3)ccc2S1(=O)=O 20.9%, COc1ccc(NC(=O)Nc2cccc3c2O[C@H](CN(C)C(=O)NC2CCCCC2)[C@@H](C)CN([C@@H](C)CO)C3=O)cc1 7.95%, CO[C@@H]1CN(C)C(=O)c2cc(NC(=O)c3ccccc3)ccc2OC[C@H](C)N(C)C[C@@H]1C 18.3%, CN(C)C(=O)C[C@H]1CC[C@H](NC(=O)C2CCOCC2)[C@@H](CO)O1 -6%, COCC(=O)N1C[C@@H](C)[C@@H](OC)CN(C)C(=O)c2ccc(NC(=O)NC(C)C)cc2OC[C@@H]1C 17.9%, CCCC(=O)Nc1ccc2c(c1)C(=O)N(C)C[C@H](OC)[C@H](C)CN(Cc1ccccc1)[C@@H](C)CO2 25.4%, COCC(=O)Nc1ccc2c(c1)OC[C@@H](C)N(Cc1ccccc1OC)C[C@@H](C)[C@@H](OC)CN(C)C2=O 16.6%, CO[C@@H]1CN(C)C(=O)c2ccc(NC(C)=O)cc2OC[C@H](C)N(Cc2cccc(F)c2)C[C@H]1C 17.2%, C[C@H]1CN([C@@H](C)CO)C(=O)c2c(c3ccccc3n2C)-c2ccccc2CO[C@H]1CN(C)Cc1cccc(C(=O)O)c1 -5.44% [at 0.5 µM], COc1ccc(-c2ccc([C@@H]3[C@@H](C#N)N(C(=O)C4CCCC4)[C@H]3CO)cc2)cc1 25.6%, C/C=C/c1ccc2c(c1)O[C@@H](CN(C)C(=O)Cc1ccncc1)[C@H](C)CN([C@@H](C)CO)S2(=O)=O 11.6%, C[C@@H]1CN([C@H](C)CO)S(=O)(=O)c2ccc(C#CC3CC3)cc2O[C@H]1CN(C)Cc1ccccc1F 11.3% [at 1.95 µM], COCC(=O)Nc1ccc2c(c1)OC[C@@H](C)N(Cc1ccccc1)C[C@@H](C)[C@@H](OC)CN(C)C2=O -9.27% [at 1.95 µM], CCCNC(=O)Nc1ccc2c(c1)C(=O)N(C)C[C@@H](OC)[C@H](C)CN(Cc1ccccc1)[C@@H](C)CO2 16.6%, COc1cccc(C#Cc2ccc3c(c2)O[C@@H](CN(C)C)[C@@H](C)CN([C@H](C)CO)S3(=O)=O)c1 29.6%
